PubChem BioAssay
Activity calls are given as the source filed them.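 Rule for the calls, unless noted: active = visually confirmed hit in the image check and inhibition above 20%; inconclusive = visually confirmed hit but inhibition not above 20%; inactive = no visual hit in the image check.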

How the values were obtained:
[1] = inhibitors of TNFa-induced NFkB p65 translocation, primary screen, imaging, HUVEC, MLSMR starter and 10KST1 sets (AID 438;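 active = inhibition above 20% together with a positive visual image hit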;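 note: compound added about 3h40 before a 20 min TNFalpha stimulation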;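 for inhibition: signal is the nuclear over cytoplasmic p65 intensity ratio per well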); conditions: HUVEC TNFa-induced p65 nuclear translocation; cell count: measured here: nuclei count (cytotoxicity indicator), at 2.08 µM; inhibition: at 2 µM, stronger effect = higher value, 0% TNFa-plus-vehicle, 100% no-TNFa wells
[2] = reduction of polyQ htt aggregates in cells – imaging, exon1htt(103Q)mCFP cells, high-content imaging, primary screen (AID 483;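 active = visual image review flags a hit and inhibition of aggregation exceeds 20%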;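 note: compound exposure lasted 3 days before fixation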;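 for nuclei count: percent of the per-plate median nuclei count of sample wells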); conditions: exon1htt(103Q)mCFP cell line, aggregate imaging, at 2 µM; inhibition of aggregation: stronger effect = higher value; nuclei count: measured here: cell count, toxicity
[3] = endothelial E-selectin expression blockers – imaging, HUVEC, immunofluorescence, MLSMR starter and 10KST1 sets, primary screen (AID 487); conditions: HUVEC TNFalpha-induced E-selectin immunofluorescence imaging, at 2 µM; inhibition: stronger effect = higher value; nuclei count: measured here: cell number, toxicity;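 for inhibition: signal is fraction of cell area covered by stained E-selectin grains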;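 for nuclei count: 100% = median nuclei count of all wells on the same plate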
[4] = target: Voltage-gated potassium channel subunit beta-2 (Rattus norvegicus) (UniProt P62483); test: inhibitors of rat Kvbeta2 reductase activity – biochemical, NADPH fluorescence, primary screen (AID 622;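 active = fluorescence slope higher than the sample average by over 3 SD, cut at about -0.22 in these data, passing the limit was not always enough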;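 note: slope of raw intensity against log time taken from 70 to 1610 s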); conditions: recombinant KvBeta, 4-cyanobenzaldehyde reduction, at 10 µM, stronger effect = higher value
Sequence of Voltage-gated potassium channel subunit beta-2 (Rattus norvegicus) (P62483 whole entry, looked up): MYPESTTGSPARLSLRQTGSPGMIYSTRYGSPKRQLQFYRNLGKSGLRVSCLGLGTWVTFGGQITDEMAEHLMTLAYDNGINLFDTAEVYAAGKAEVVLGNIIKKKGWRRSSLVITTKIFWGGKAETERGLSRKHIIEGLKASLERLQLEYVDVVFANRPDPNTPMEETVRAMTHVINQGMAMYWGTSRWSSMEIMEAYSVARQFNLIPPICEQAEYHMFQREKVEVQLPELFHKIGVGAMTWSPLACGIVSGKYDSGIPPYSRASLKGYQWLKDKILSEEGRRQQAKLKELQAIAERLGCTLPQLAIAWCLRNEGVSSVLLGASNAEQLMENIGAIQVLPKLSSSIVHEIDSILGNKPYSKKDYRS

[5] = target: Voltage-gated potassium channel subunit beta-2 (Rattus norvegicus) (UniProt P62483); test: enhancers of rat Kvbeta2 NADPH turnover – biochemical, NADPH fluorescence, primary screen (AID 623;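 active = NADPH fluorescence slope more negative than the mean of all samples by about 3 SD, 99.7% confidence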;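 note: fluorescence intensity change per second fitted from 20 to 320 s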); conditions: Recombinant KvBeta, NADPH fluorescence decrease slope, 10 min; at 10 µM; stronger effect = lower value
[6] = target: Alpha-2C adrenergic receptor (Homo sapiens) (UniProt P18825); test: compounds altering alpha2C-coupled GIRK flux – cell-based, HEK293 alpha2C/GIRK1/2, thallium flux, primary screen (AID 624;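 active = fluorescence slope after compound addition differing from the mean of all screened samples at 99.7% confidence, in either direction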;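 note: slope of fluorescence ratio to pre-addition baseline per second over 15 to 24 s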); conditions: thallium flux BTC fluorescence, at 10 µM, actives lie on both sides
Sequence of Alpha-2C adrenergic receptor (Homo sapiens) (P18825 whole entry, looked up): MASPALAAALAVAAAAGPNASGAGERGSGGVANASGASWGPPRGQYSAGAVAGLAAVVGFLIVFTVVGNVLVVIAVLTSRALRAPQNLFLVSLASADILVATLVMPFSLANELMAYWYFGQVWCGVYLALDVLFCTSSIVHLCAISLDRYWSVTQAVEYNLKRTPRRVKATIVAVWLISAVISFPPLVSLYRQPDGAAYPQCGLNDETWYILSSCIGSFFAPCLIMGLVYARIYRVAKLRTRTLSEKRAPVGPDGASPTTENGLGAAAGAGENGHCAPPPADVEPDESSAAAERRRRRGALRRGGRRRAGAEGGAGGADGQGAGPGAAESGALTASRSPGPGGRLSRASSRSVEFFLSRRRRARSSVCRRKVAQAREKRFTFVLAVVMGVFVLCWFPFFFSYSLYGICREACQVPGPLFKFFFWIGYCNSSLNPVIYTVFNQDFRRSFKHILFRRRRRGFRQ

[7] = blockers of RIG-like receptor reporter activation – cell-based, Sendai virus stimulus, luciferase, 10K MLSCN set, TLR/RLR signaling modifier project, primary screen (AID 602276;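 active = inhibition at or above 50% at 10 µM; inactive = inhibition below 50%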;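 note: firefly luciferase from ISG56 promoter only with Renilla not read in this screen; 0% = Sendai virus plus DMSO and 100% = medium plus DMSO without virus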); conditions: HEK293 RL24 IRF3 luciferase reporter, at 10 µM, stronger effect = higher value
[8] = TLR3 IRF3 reporter activation blockers – cell-based, poly I:C stimulus, luciferase, 10K MLSCN set, primary screen (AID 602277;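 active = inhibition of the reporter signal at or above 50%; inactive = inhibition below 50%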); conditions: HEK293-TLR3 RL24 IRF3 luciferase reporter, at 10 µM, stronger effect = higher value

| Structure (SMILES) | cell count [1] | inhibition [1] | inhibition of aggregation [2] | nuclei count [2] [%] | inhibition [3] | nuclei count [3] [%] | fluorescence slope [4] | NADPH fluorescence slope [5] | slope [6] | inhibition [7] | inhibition [8] |
| --- | --- | --- | --- | --- | --- | --- | --- | --- | --- | --- | --- |
| COc1ccc(CCNc2oc(-c3ccco3)nc2C#N)cc1 | 560 | 15.1% (inactive) | 0.7% (inactive) | 103 | 35.2% (inactive) | 84.1 | -0.605 (inactive) | -3.5e-05 (inactive) | 0.00388 (inactive) | -0.514% (inactive) | -18.9% (inactive) |
| CCn1c(CCC(=O)Nc2nc3c(s2)CCCC3)nc2cc(S(=O)(=O)N(C)C)ccc21 | 288 | 1.4% (inactive) | -9% (inactive) | 103 | -54.4% (inactive) | 123 | -0.398 (inactive) | -3e-05 (inactive) | 0.00627 (inactive) | 14.6% (inactive) | 18.8% (inactive) |
| CCSc1nnc(N2C(=O)CC(c3ccsc3)C3=C2CC(C)(C)CC3=O)s1 (stereo not drawn) | 558 | 0% (inactive) | 4.8% (inactive) | 109 | -46.6% (inactive) | 115 | -0.55 (inactive) | -4.6e-05 (inactive) | 0.00599 (inactive) | 11.7% (inactive) | 35.7% (inactive) |
| Cc1sc2nc(SCC(=O)Nc3c(C)n(C)n(-c4ccccc4)c3=O)n(C)c(=O)c2c1C | 556 | -8.3% (inactive) | 9% (inactive) | 74.8 | 13.4% (inactive) | 118 | -0.376 (inactive) | 1e-05 (inactive) | 0.00842 (inactive) | 5.86% (inactive) | -5.09% (inactive) |
| O=C(NCc1ccco1)c1cccc(-c2nnc(-c3ccccc3)o2)c1 | 320 | -6% (inactive) | 5.1% (inactive) | 122 | -78.1% (inactive) | 124 | -0.422 (inactive) | -6.2e-05 (inactive) | 0.00529 (inactive) | 18.5% (inactive) | -23.1% (inactive) |
| Cc1ccc(N(Cc2ccco2)C(=O)c2cccc(S(=O)(=O)N(C)C)c2)cc1 | 357 | 2.1% (inactive) | 25.6% (inactive) | 103 | 66% (inactive) | 97.5 | -0.393 (inactive) | -4.3e-06 (inactive) | 0.0037 (inactive) | 0.154% (inactive) | 14.9% (inactive) |
| CCSc1nnc(-c2ccc(OC)cc2)o1 | 651 | 11.1% (inactive) | 0% (inactive) | 99.1 | 61.5% (inactive) | 106 | -0.242 (inactive) | -1.2e-05 (inactive) | 0.00568 (inactive) | -34% (inactive) | -118% (inactive) |
| O=C(COC(=O)c1cnccn1)Nc1ccc2c(c1)OCO2 | 589 | 7.8% (inactive) | -8% (inactive) | 103 | -56.6% (inactive) | 105 | -0.484 (inactive) | -2.2e-05 (inactive) | 0.00566 (inactive) | 5.28% (inactive) | 21.1% (inactive) |
| CNC(=O)CSc1nnc(-c2cccc(S(=O)(=O)N3CCOCC3)c2)n1-c1ccc(F)cc1 | 474 | 7.2% (inactive) | 13.2% (inactive) | 104 | -18.5% (inactive) | 106 | -0.376 (inactive) | -6.4e-05 (inactive) | 0.00569 (inactive) | 6.45% (inactive) | 26% (inactive) |
| O=S(=O)(c1cccc(S(=O)(=O)N2CCC(N3CCCCC3)CC2)c1)N1CCOCC1 | 725 | -4.8% (inactive) | -6.3% (inactive) | 123 | -3.7% (inactive) | 106 | -0.469 (inactive) | -1.3e-06 (inactive) | 0.00684 (inactive) | 7.24% (inactive) | 28.4% (inactive) |
| Cc1ccc2cc(C(c3nnnn3CC3CCCO3)N3CCc4ccccc4C3)c(=O)[nH]c2c1 (stereo not drawn) | 691 | -6.9% (inactive) | 0.5% (inactive) | 78.6 | -102% (inactive) | 120 | -0.523 (inactive) | -3.7e-05 (inactive) | 0.00473 (inactive) | 14% (inactive) | 29.9% (inactive) |
| CC(C)N(Cc1nc(-c2ccccc2)no1)C(=O)CCCN1C(=O)c2ccccc2C1=O | 475 | -9.3% (inactive) | -7.3% (inactive) | 112 | -78.3% (inactive) | 158 | -0.53 (inactive) | -8.9e-06 (inactive) | 0.00616 (inactive) | 4.76% (inactive) | 3.27% (inactive) |
| O=C1OCCC1Sc1ncnc2sc3c(c12)CCC3 (stereo not drawn) | 755 | -6.2% (inactive) | 4.8% (inactive) | 84.1 | -9.4% (inactive) | 111 | -0.412 (inactive) | 4.3e-06 (inactive) | 0.00667 (inactive) | 9.45% (inactive) | 17% (inactive) |
| COc1ccc(-c2nc(CCNC(=O)c3ccco3)cs2)cc1OC | 696 | -9.6% (inactive) | -8.9% (inactive) | 102 | -4% (inactive) | 114 | -0.524 (inactive) | -2.4e-05 (inactive) | 0.00779 (inactive) | 22.7% (inactive) | -5.2% (inactive) |
| O=C(CN(Cc1ccco1)C(=O)c1cc(=O)[nH]c2ccccc12)Nc1ccccc1Br | 498 | -22.4% (inactive) | 11.6% (inactive) | 103 | 10.6% (inactive) | 105 | -0.58 (inactive) | -4.1e-05 (inactive) | 0.00457 (inactive) | 16% (inactive) | 16.8% (inactive) |
| COCCn1nnnc1C(c1cc2ccc(OC)cc2[nH]c1=O)N1CCc2ccccc2C1 (stereo not drawn) | 454 | 7.5% (inactive) | -1.5% (inactive) | 86.9 | -43% (inactive) | 95.9 | -0.503 (inactive) | -1.3e-05 (inactive) | 0.00527 (inactive) | 29.3% (inactive) | 37.8% (inactive) |
| O=C1CC(c2cccnc2)c2cc3c(cc2N1)OCO3 (stereo not drawn) | 451 | -1.2% (inactive) | -3.3% (inactive) | 104 | -79.3% (inactive) | 102 | -0.527 (inactive) | -6.9e-06 (inactive) | 0.00697 (inactive) | 0.756% (inactive) | 25% (inactive) |
| CCCCc1ccc(NC(=O)C2CCCO2)cc1 (stereo not drawn) | 387 | -1.8% (inactive) | -7.2% (inactive) | 105 | -122% (inactive) | 98.5 | -0.376 (inactive) | -3e-05 (inactive) | 0.00635 (inactive) | -42.7% (inactive) | -136% (inactive) |
| COc1ccc(C(=O)COC(=O)CCn2nnc(-c3cccs3)n2)cc1 | 237 | 2.2% (inactive) | 20% (inactive) | 78.6 | 56.4% (inactive) | 73.7 | -0.426 (inactive) | 1.6e-05 (inactive) | 0.00571 (inactive) | -6.55% (inactive) | -7.1% (inactive) |
| COc1ccc(C(=O)NCc2nnc(SC)n2C2CCCCC2)cc1 | 591 | -2.4% (inactive) | -1.1% (inactive) | 96 | -35.7% (inactive) | 101 | -0.521 (inactive) | -3.9e-05 (inactive) | 0.00737 (inactive) | 18.8% (inactive) | 26% (inactive) |
| CN1C(=O)C(O)(CC(=O)c2ccccc2O)c2cc(Br)ccc21 (stereo not drawn) | 608 | 3.4% (inactive) | -2.8% (inactive) | 63.4 | -59.3% (inactive) | 124 | -0.439 (inactive) | -6e-05 (inactive) | 0.00404 (inactive) | 7.07% (inactive) | 55.8% (active) |
| COc1ccc(NC(=O)CC2Oc3ccccc3NC2=O)cc1 (stereo not drawn) | 560 | 8.3% (inactive) | -0.3% (inactive) | 92.4 | -48.1% (inactive) | 122 | -0.556 (inactive) | -3.2e-05 (inactive) | 0.00626 (inactive) | 4.81% (inactive) | 31.8% (inactive) |
| O=C1COc2ccc(C(=O)COC(=O)CCc3ccc(S(=O)(=O)N4CCOCC4)cc3)cc2N1 | 410 | -1.9% (inactive) | 12.6% (inactive) | 90.4 | -119% (inactive) | 104 | -0.37 (inactive) | -5.9e-05 (inactive) | 0.00618 (inactive) | 4.84% (inactive) | 23.5% (inactive) |
| COc1ccc(-c2nnc(SCC(=O)N3CCCCC3)o2)cc1OC | 670 | -1.6% (inactive) | 5.7% (inactive) | 120 | -85.6% (inactive) | 123 | -0.543 (inactive) | -9.6e-06 (inactive) | 0.00656 (inactive) | 3.05% (inactive) | 15.9% (inactive) |
| CC(C)OC(=O)C1C2C=CC3(CN(Cc4cccs4)C(=O)C13)O2 (stereo not drawn) | 469 | 5% (inactive) | 0.9% (inactive) | 83.9 | -92.4% (inactive) | 111 | -0.533 (inactive) | -1.6e-05 (inactive) | 0.005 (inactive) | 20.6% (inactive) | 32.2% (inactive) |
| Cn1c(=O)c2c(nc(NCc3ccco3)n2C/C=C/c2ccccc2)n(C)c1=O | 256 | 8.8% (inactive) | 6.1% (inactive) | 99.5 | -65.5% (inactive) | 118 | -0.637 (inactive) | 3.3e-05 (inactive) | 0.00629 (inactive) | 14.8% (inactive) | 18.9% (inactive) |
| CN(C)Cc1cn(CCC(=O)O)c2ccccc12 | 331 | 5.3% (inactive) | -18.2% (inactive) | 90.8 | 9.1% (inactive) | 103 | -0.481 (inactive) | 4.3e-05 (inactive) | 0.00704 (inactive) | -16.1% (inactive) | 19.4% (inactive) |
| O=C(CCSc1ccccc1)Nc1ccc(S(=O)(=O)N2CCOCC2)cc1 | 381 | 5.2% (inactive) | 8.5% (inactive) | 105 | -102% (inactive) | 109 | -0.53 (inactive) | -5.2e-06 (inactive) | 0.00555 (inactive) | 18.1% (inactive) | 11.6% (inactive) |
